The values below come from the supplement of paper PMC9694430.

Counter-ions that a name gives are not always drawn.

The experiment relates to LOC_OS04G35114-cb001. Put plainly: thermal shift delta Tm vs DMSO control; higher = stronger stabilization (binding). The note with it: 12.5 µM; protein concentration 2 µM. Summed up:
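The melting temperature shift given here is a triplicate mean, measured against protein that received only DMSO. Melting temperatures came from Boltzmann fits of differential scanning fluorimetry data on E. coli-expressed, purified rice kinase domain constructs. Each 19.5 μl well contained 2 μM kinase, 100 mM potassium phosphate pH 7.5, 150 mM NaCl, 10% glycerol, 5 × SYPRO Orange and compound in DMSO. Plates were scanned from 25°C to 95°C at 0.05°C/s.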
Regarding `CCn1c(=O)c(-c2ccc(-c3cncs3)cc2Cl)cc2cnc(Nc3ccc(N4CCN(C)CC4)cc3)nc21`, the “thermal shift delta Tm” value was 0.85 °C.

Consider `CNC(=O)c1cccc(-c2ccc3c(N4CCOC[C@@H]4C)nc(N4CCOC[C@@H]4C)nc3n2)c1` [Vistusertib (AZD2014)], for which the “thermal shift delta Tm” value is -0.19 °C.

Regarding `CC(C)S(=O)(=O)c1ccc2nccc(Nc3ccc4scnc4c3)c2c1`, the “thermal shift delta Tm” value came to 2.38 °C.

With `Cn1cc(-c2ccc3ncc(Cc4ccc5ncccc5c4)n3n2)cn1`, the “thermal shift delta Tm” value came out at 2.6 °C.

In the case of `N#Cc1ccc2ncnc(NCCc3ccccc3)c2c1` [Senexin A], the “thermal shift delta Tm” value was found to be 1.3 °C.

Regarding `O=C1NC(=O)/C(=C/c2ccc3nccc(-c4ccncc4)c3c2)S1`, the “thermal shift delta Tm” value turned out to be 7.2 °C.

For the compound `Cn1cnc2c(F)c(Nc3ccc(Br)cc3F)c(C(=O)NOCCO)cc21`, the “thermal shift delta Tm” value came to 0 °C.

Regarding `Cc1cc(Nc2ncc(Cl)c(Nc3ccccc3S(=O)(=O)C(C)C)n2)c(OC(C)C)cc1C1CCNCC1` [Ceritinib (LDK378)], the “thermal shift delta Tm” value came out at 0.66 °C.

As for `Cc1nc2ccc(-n3ncc(C(=O)c4cc5ccccc5[nH]4)c3N)cc2[nH]1`, the “thermal shift delta Tm” value was 3.8 °C.

Take `C=C[C@@](C)(/C=C/c1ccc(O)cc1)CCC=C(C)C` [Bakuchiol]: the “thermal shift delta Tm” value was 0.46 °C.

Take `C=CC(=O)Nc1cccc(Nc2nc(Nc3ccc(N4CCN(C(C)=O)CC4)cc3OC)ncc2C(F)(F)F)c1` [Rociletinib (CO-1686, AVL-301)]: the “thermal shift delta Tm” value was 2.08 °C.

Take `CCCS(=O)(=O)Nc1ccc(F)c(C(=O)c2c[nH]c3ncc(-c4ccc(Cl)cc4)cc23)c1F` [Vemurafenib (PLX4032, RG7204)]: the “thermal shift delta Tm” value worked out at 4.48 °C.

As for `COc1cc(OC)c(C=C2C(=O)Nc3ccccc32)c(OC)c1`, the “thermal shift delta Tm” value was found to be 0.7 °C.

With `CCN(CC)CCCC(C)Nc1nc(C)cc(Nc2ccc3nc(C)cc(N)c3c2)n1` (centres undefined), the “thermal shift delta Tm” value was 0.62 °C.

Turning to `CN1CC(O)C2=C/C(=N/NC(N)=O)C(=O)C=C21` (centres undefined) [Carbazochrome], the “thermal shift delta Tm” value was -0.02 °C.

On to `Cc1cc(Nc2cc(N3CCN(C)CC3)nc(/C=C/c3ccccc3)n2)n[nH]1`, for which the “thermal shift delta Tm” value is 6.22 °C.

As for `Cc1ccc(NC(=O)Nc2cc(C(F)(F)F)ccc2F)cc1Nc1ccc2c(c1)NC(=O)/C2=C\c1ccc[nH]1`, the “thermal shift delta Tm” value is -0.61 °C.

On to `CO[C@H]1C[C@@H]2CC[C@@H](C)[C@@](O)(O2)C(=O)C(=O)N2CCCC[C@H]2C(=O)O[C@H]([C@H](C)C[C@@H]2CC[C@@H](O)[C@H](OC)C2)CC(=O)[C@H](C)/C=C(\C)[C@@H](O)[C@@H](OC)C(=O)[C@H](C)C[C@H](C)/C=C/C=C/C=C/1C` [Rapamycin (Sirolimus)], for which the “thermal shift delta Tm” value was 0.52 °C.

Take `C[S+]([O-])c1ccc(-c2nc(-c3ccc(F)cc3)c(-c3ccncc3)[nH]2)cc1` (centres undefined): the “thermal shift delta Tm” value stood at 1.35 °C.

On to `CO[C@H]1CC[C@H](N2C(=O)CNc3ncc(-c4ccc(C(C)(C)O)nc4)nc32)CC1`, for which the “thermal shift delta Tm” value was -0.71 °C.

Consider `O=C(Nc1ccccc1C(=O)NC1CCCCNC1=O)c1cc2ccccc2s1` (centres undefined), for which the “thermal shift delta Tm” value turned out to be 0.94 °C.

For the compound `CCN1CCN(Cc2ccc(-c3cc4c(N[C@H](C)c5ccccc5)ncnc4[nH]3)cc2)CC1`, the “thermal shift delta Tm” value is 3.16 °C.

Regarding `Cc1cnc(NC(=O)Nc2cc(Br)c(C)cc2OC[C@@H]2CNCCO2)cn1`, the “thermal shift delta Tm” value came out at 1.71 °C.

As for `Cc1ccc(NC(=O)c2ccc(CN3CCN(C)CC3)cc2)cc1Nc1nccc(-c2cccnc2)n1` [Imatinib Mesylate (STI571)], the “thermal shift delta Tm” value was 0.75 °C.

Take `NC(=O)c1ccc(N(C(N)=O)c2c(F)cccc2F)nc1-c1ccc(F)cc1F`: the “thermal shift delta Tm” value stood at 0.57 °C.

On to `Cc1nc(-c2cn3c(n2)-c2ccc(-c4cnn(C(C)(C)C(N)=O)c4)cc2OCC3)n(C(C)C)n1` [Taselisib (GDC 0032)], for which the “thermal shift delta Tm” value is 0.68 °C.

Turning to `COc1cc(N2CCC(N(C)C)CC2)ccc1Nc1ncc(Cl)c(Nc2ccccc2P(C)(C)=O)n1`, the “thermal shift delta Tm” value stood at 4.67 °C.

Consider `COc1cc2c(Nc3ccc(NC(=O)c4ccccc4)cc3)ncnc2cc1OCCCN1CCOCC1`, for which the “thermal shift delta Tm” value was 2.46 °C.

As to `CNC(=O)c1cc(Oc2ccc(NC(=O)Nc3cc(C(C)(C)C)nn3-c3ccc4ncccc4c3)c(F)c2)ccn1` [Rebastinib (DCC-2036)], the “thermal shift delta Tm” value stood at 0.84 °C.

With `CC(C)(CO)n1cc(C(=O)c2cncc(NC(=O)Cc3ccc(Cl)cn3)c2)c2cnc(N)nc21`, the “thermal shift delta Tm” value came to 0.51 °C.

For the compound `CS(=O)(=O)N1CCN(Cc2cc3nc(-c4cccc5[nH]ncc45)nc(N4CCOCC4)c3s2)CC1` [Pictilisib (GDC-0941)], the “thermal shift delta Tm” value was found to be 1.73 °C.

Turning to `C[C@@H]1COC(Nc2ccc3ncnc(Nc4ccc(OCc5nccs5)c(Cl)c4)c3c2)=N1` [Varlitinib], the “thermal shift delta Tm” value was 1.59 °C.

As for `COc1cc(Nc2ncc(F)c(Nc3ccc4c(n3)NC(=O)C(C)(C)O4)n2)cc(OC)c1OC`, the “thermal shift delta Tm” value stood at 2.97 °C.

As to `CC(C)n1nc(-c2ccc3oc(N)nc3c2)c2c(N)ncnc21`, the “thermal shift delta Tm” value turned out to be 5.42 °C.
